# Compound activity (PubChem BioAssay)
# uPA surface inh = cell surface uPA generation inhibition; cell surface uPA generation assay, qHTS; Potency, µM (top dose mostly 38.3 µM), without a hit: at the top dose activity change, negative = inhibition, usual class: inhibitors; actives 0.31% (n = 330,000); active means well fitted inhibition curve with a large enough effect; inconclusive means small, poorly fitted or top-dose-only effect; inactive means no such curve, though single readings can be large or run the other way; tested in mouse RAW 264.7 cells; further: potency means the concentration at half of the fitted maximal effect; on the % scale 0 is the no-effect control and ±100 the full control effect; nearly all actives have a fitted effect of over 55% in size
# Giardia kill = kills Giardia lamblia | Giardia lamblia trophozoite viability | activity change, % at 7.66 µM, hits read low | actives 0.15% (n = 340,000); in the data active means activity change below about -80%; inconclusive means between about -30% and that limit;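 further: parasites exposed to compound for two days anaerobically before the ATP read; on the % scale 0 is the no-effect control and ±100 the full control effect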
#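 Viability, read as ATP luminescence: trophozoites at 100 cells/well, compound added, 48 hrs anaerobic at 37 deg C, then 15-30 min room-temperature development before reading.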
# Mito fusion act = blocks mitochondrial division or promotes mitochondrial fusion. Potency, µM (doses to about 46.1 µM), for the others: at the top dose growth rescue (activation), actives largely listed as activators. actives 0.23% (n = 320,000). S. cerevisiae fusion-defective mutant growth rescue, CellTiterGlo 48 h; further: potency means the concentration at half of the fitted maximal effect; % of control where 0% means no effect; nearly all actives have a fitted effect of over 45% in size
#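 Luminescent cell viability in 1536-well qHTS format served as the measure of rescued growth in ts fusion-mutant S. cerevisiae cultured on non-fermentable YPEG for 48 hours at 37C.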
# p53 reactivator = restores transcriptional activity of mutant p53; Potency, µM (doses to about 92.2 µM), for the others: at the top dose activity change, positive = activation, actives largely listed as activators; H1299 p53-A138V BP100-luciferase reporter, luminescence, 24 h; actives 0.063% (n = 320,000); further: potency means the concentration at half of the fitted maximal effect; % of control where 0% means no effect; nearly all actives have a fitted effect of over 45% in size
#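 H1299 (p53-null), stable ts p53-A138V + BP100-Luc; 1000 cells/well, Opti-MEM/10% FBS; cpd 4 pt, 1:5; 24 h, 37 deg C, 5% CO2; detection reagent 10 min RT; luminescence.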
# B2AR arrestin = beta2AR (human) beta-arrestin recruitment activity; Potency, µM (doses to about 46.1 µM), for inactives: top-dose activation, hits mostly activators; AID 492947; actives 0.02% (n = 330,000); beta-arrestin recruitment to beta2AR, cell-based reporter;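 further: potency means the concentration at half of the fitted maximal effect; 0% = DMSO controls and full agonism = EC100 isoproterenol or metaproterenol; nearly all actives have a fitted effect of over 65% in size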
# ClpP mod = qHTS Assay for Activators of ClpP; purified B. subtilis ClpP, FRET peptide cleavage, 20 min; Potency, µM (series often up to 57.5 µM), for inactives: top-dose activity change, negative = active; actives 1.9% (n = 340,000); AID 651965, 2013; active means well fitted falling curve with a large enough effect; inconclusive means small, poorly fitted or top-dose-only effect; inactive means no such curve, though single readings can be large or run the other way; further: potency means the concentration at half of the fitted maximal effect; the source files actives as falling curves though it sought activators and does not explain the sign; nearly all actives have a fitted effect of over 65% in size
#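 Purified B. subtilis ClpP, 10 microg/mL final in Tris/HCl pH8 with KCl, BSA, glycerol and Tween-20, cleaved an Abz/nitrotyrosine-quenched decapeptide. Fluorescence (ex 320, em 430) was read at 0 and 20 min at room temperature. Delta was normalized to 5.8 microM ADEP and DMSO/no-enzyme controls.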
# * marks the source's active call; other numbers are inactive results; ? = inconclusive; · = no result shown. Only some compounds are listed: those with a hit (about 2.1% of all), similar ones and a draw of the others. Unless noted, the call rests on the fitted dose curve; in most records, active means well fitted curve in the direction sought with a large enough effect; inconclusive means small, poorly fitted or top-dose-only effect, or another doubt; inactive means no such curve, though single readings can be large; an effect the other way counts as inactive or inconclusive.
SMILES,uPA surface inh,Giardia kill,Mito fusion act,p53 reactivator,B2AR arrestin,ClpP mod
O=C(NCc1cnc2ccccn12)C1CCC(=O)N(Cc2ccccc2F)C1 (centres undefined),0.4%,-22.3,-0.3%,-4.4%,-0.2%,31.6µM*
COCc1nc(-c2ccc(-c3ccccc3)nc2OC)no1,-0.7%,-5.6,9.7%,19.5%,0.4%,?
COc1ccc(-c2nc3ccc(C)cn3c2NCc2ccccc2)cc1SC1CCCCC1,3.16µM*,3.4,9.8%,-5.9%,0.1%,3.4%
CN1CCN(C(=O)C[C@@H]2CC[C@@H]3[C@H](COC[C@@H](O)CN3Cc3cccc(Cl)c3)O2)CC1,·,·,·,·,·,1.4%
CN1CCN(C(=O)c2ccc(C3SCC(=O)N3Cc3ccco3)cc2)CC1 (centres undefined),0.0%,-22.5,0.6%,-10.7%,-1.0%,0.4%
CCN(CC)CCCNC(=O)CCCn1ncn2c(cc3occc32)c1=O,·,·,·,·,·,-0.8%
O=C(Cn1c(-c2cccs2)cc2cc(Cl)ccc21)NCc1ccccc1,·,·,·,·,·,28.2µM*
CCCOc1ccc(-c2nc(C#N)c(N3CCc4ccccc4C3)o2)cc1,·,3.2,0.8%,5.6%,0.0%,15.8µM*
COc1cccc(OCC(=O)Nc2nnc3n2CCS3)c1,·,·,·,·,·,-1.0%
CCOc1ccccc1-c1nn2c(Cc3ccccc3)nnc2s1,-7.3%,-5.6,1.7%,-8.6%,-0.2%,25.1µM*
Cc1cccc(Nc2nnc(SCC3CCCCO3)s2)c1C (centres undefined),5.0%,-9.0,0.7%,?,-0.8%,10µM*
CCCOc1ccc(-c2c(=O)n(OCc3ccc([N+](=O)[O-])cc3)c3ccccc3[n+]2[O-])cc1,0.0%,7.6,-1.9%,-8.1%,-0.5%,28.2µM*
O=C(/C=C/c1cccc(Cl)c1)Nn1c(-c2cccs2)nc2ccccc2c1=O,-6.5%,14.0,15.8µM*,-6.9%,-0.7%,·
COC(=O)c1ccc2c(=O)n(CCCCCC(=O)NCc3ccc(Cl)cc3)c(=O)[nH]c2c1,·,·,·,·,·,-5.6%
COc1cc2c(c(OC)c1OC)-c1c(cc3c(c1O)OCO3)C[C@@H](C)[C@@H](C)C2,11.2µM*,-11.9,17.8µM*,-2.9%,0.1%,2.1%
COc1cc(C2Nc3ccccc3C(=O)N2c2ccccc2)c(Br)cc1OCC(=O)O (centres undefined),1.1%,-3.4,-32.7%,16.2%,0.1%,31.6µM*
CC(C)C[C@@H](COCc1cccc(Cl)c1)N1CCN(C(=O)c2ccc(C(F)(F)F)cc2)CCC1=O,·,·,·,·,·,0.4%
Cc1cc(Cl)ccc1Oc1ncnc2oc(-c3ccccc3)cc12,-6.8%,24.2,7.0%,5.9%,-0.6%,25.1µM*
CCOC(=O)C1CCCN(CC(=O)Nc2c(C(=O)OC)[nH]c3ccc(C)cc23)C1 (centres undefined),-0.1%,-4.8,4.8%,-13.4%,-0.4%,31.6µM*
O=C(C[n+]1cccc(Br)c1)c1ccc(I)cc1,·,·,·,·,·,-0.4%
Cc1ccccc1C(=O)Nc1cccc(-c2cn3cccnc3n2)c1,·,·,·,·,·,3.9%
Cc1ccc(CNC(=O)c2cc3c(s2)-c2ccccc2SC3)cc1,·,·,·,·,·,108.9%
CCCC1=C/C(=C/c2ccc(-c3ccccc3OC)o2)C(=O)O1,-1.5%,-16.2,7.5%,-5.4%,?,?
Cc1ccc2nc(SCC(=O)NCCc3ccccc3)nc(=O)n2c1,0.4%,-1.6,-10.9%,4.9%,-0.3%,28.2µM*
COCc1nc2ccccc2n1Cc1ccc(C(C)(C)C)cc1,·,·,·,·,·,0.8%
SMILES,uPA surface inh,Giardia kill,Mito fusion act,p53 reactivator,B2AR arrestin,ClpP mod
COc1cc(C(=O)OCCCc2cc3ccccc3c(=O)o2)cc(OC)c1OC,3.3%,3.5,-14.1%,-14.3%,0.3%,-4.4%
CN1C(=O)/C(=C2/C=Cc3ccccc3N2CCCS(=O)(=O)O)SC1=S,3.4%,-2.4,-2.8%,4.4%,-0.2%,22.4µM*
CCOc1ccc2c(c1)C(C)=CC(C)(C)N2S(=O)(=O)c1ccc(F)cc1,8.91µM*,-19.4,-20.3%,·,0.5%,0.9%
Cc1nc(-c2ccc(NC(=O)c3ccco3)cc2)cs1,?,-98.1*,-35.6%,-14.8%,0.3%,-1.4%
Cc1cccc(C2Nc3ccccc3C(=O)N2c2ccc(F)cc2)n1 (centres undefined),-4.1%,30.7,-0.7%,14.7%,-0.4%,31.6µM*
COc1ccc(OC)c(NC(=O)CN(C)S(=O)(=O)c2ccc(C(=O)N3CCOCC3)s2)c1,·,·,·,·,·,-1.3%
O=C(CSc1nc2ccc([N+](=O)[O-])cc2[nH]1)NC1CCCC1,3.3%,-14.2,1.4%,4.8%,-0.5%,-0.7%
COc1ccc(C(c2nnnn2CC2CCCO2)N2CCC(C(N)=O)CC2)cc1 (centres undefined),3.9%,4.6,-4.0%,-3.9%,-0.8%,28.2µM*
COc1ccccc1NS(=O)(=O)c1cc(NC(C)=O)ccc1N1CCCCC1,-7.5%,12.9,10.3%,-4.2%,-0.3%,·
CC1=C(C(=O)Nc2ccc(C)cc2C)C(c2cc(Br)ccc2F)n2ncc(C(=O)Nc3ccc(C)cc3)c2N1 (centres undefined),·,·,·,·,·,20µM*
COc1cc2c(cc1OC)CN(C(=O)CSc1ccccc1C)CC2,2.9%,-12.3,·,6.9%,0.5%,22.4µM*
O=S(=O)(NCc1ccccc1)c1cccs1,-7.7%,-14.9,-0.4%,-1.4%,0.0%,14.1µM*
COc1ccc(Nc2oc(-c3cccs3)nc2C#N)cc1,-8.4%,12.2,-0.5%,7.2%,-0.7%,14.1µM*
COc1cccc(Oc2c(C)oc3c(CN4CCCCC4)c(O)ccc3c2=O)c1,18.2%,21.1,-0.9%,-2.3%,-0.5%,3.7%
O=C(c1cn(-c2ccccc2)nc1-c1ccc(F)cc1)N1CCOCC1,2.6%,-13.9,6.6%,-6.7%,-0.3%,0.7%
CCCc1cc2c(c(NC(C)=O)n1)c(=O)oc1ccccc12,-1.4%,9.0,4.1%,-9.7%,0.2%,31.6µM*
Fc1cccc(-c2ncc(-c3ccccc3)o2)c1,-3.1%,-26.6,·,·,·,0.8%
